Test results: PubChem BioAssay (EPA / NIEHS)
Where “and” joins values, the source holds several entries; their conditions need not be identical. Identical values can stand only once. Results filed as inconclusive are left out. The source holds several records for some structures; these can differ, active in one and inactive in another. Calls of active or inactive are those of the source. How the source made its calls, unless noted: active means hit-call score of the fitted dose curve at least 0.9, where 1 is the maximum; inactive means score below 0.9.

Legend:
[1] = ATG_FoxO_CIS: Attagene CIS-FACTORIAL HepG2 Assay for human Forkhead box O (FoxO) (AID 2282943); conditions: HepG2 Attagene cis-reporter, FoxO element, mRNA; actives raise or lower the signal
Method in brief: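 HepG2, transient MRTU transfection (cis element, endogenous TFs). Dose 24 h. TriZol RNA → oligo(dT) RT → PCR → 6-FAM primer extension → HpaI cut → CE. Gain/loss vs DMSO.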

[2] = ATG_GRE_CIS: Attagene CIS-FACTORIAL HepG2 Assay for human Glucocorticoid Response Elements (GRE) (AID 2282947); conditions: HepG2 GRE cis-reporter, Attagene multiplex mRNA; actives raise or lower the signal
Method in brief: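 Multiplexed cis-reporter mRNA induction, HepG2, 24 h post-dose. RT-PCR, FAM-labelled, HpaI-digested amplicons by CE. Bidirectional fit vs DMSO.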

[3] = ATG_Sox_CIS: Attagene CIS-FACTORIAL HepG2 Assay for human SRY-box transcription factor (SOX) (AID 2282960); conditions: HepG2 Attagene cis-factorial SOX reporter, mRNA; actives raise or lower the signal
Method in brief: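 Fluorescence-labelled cDNA fragments from reporter transcripts, sized by CE, give the signal. Cells: HepG2, transiently transfected with cis-regulated reporter units. Exposure 24 h; DMSO negative control; bidirectional curve fitting.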

[4] = ATG_SREBP_CIS: Attagene CIS-FACTORIAL HepG2 Assay for human Sterol Regulatory Element Binding (SREBP) (AID 2282962); conditions: HepG2 Attagene cis-factorial SREBP reporter, mRNA; actives raise or lower the signal
Method in brief: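 Endogenous factor activity is measured in HepG2 through multiplexed reporter units under cis-element control. Following a 24 h incubation, reporter transcripts are reverse-transcribed, PCR-amplified and sized by capillary electrophoresis; activity is fitted in both directions relative to DMSO.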

[5] = molecular target: X-box-binding protein 1 (Homo sapiens) (UniProt P17861); experiment: ATG_Xbp1_CIS: Attagene CIS-FACTORIAL HepG2 Assay for human X-box Binding Protein 1 (XBP1) (AID 2282972); conditions: HepG2 XBP1 cis-element reporter, Attagene multiplex; actives raise or lower the signal
Method in brief: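 Multiplexed cis-reporter readout in transfected HepG2 liver cells. Exposure lasted 24 hours. Activity in either direction was fitted against DMSO as negative control and baseline.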

[6] = molecular target: Hepatocyte nuclear factor 4-alpha (Homo sapiens) (UniProt P41235); experiment: ATG_HNF4a_TRANS: Attagene TRANS-FACTORIAL HepG2 Assay for human Hepatocyte Nuclear Factor 4 alpha (HNF4a) (AID 2282982; active means hit-call score of the fitted dose curve at least 0.9, where 1 is the maximum); conditions: HepG2 HNF4a transactivation reporter, mRNA readout
Method in brief: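 Multiplexed reporter assay: transfected HepG2, 24 h exposure, total RNA → oligo(dT) RT → PCR → 6-FAM extension → HpaI digest → CE fluorescence. DMSO = negative control.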

[7] = molecular target: Nuclear respiratory factor 1 (Homo sapiens) (UniProt Q16656); experiment: ATG_NRF1_CIS: Attagene CIS-FACTORIAL HepG2 Assay for human Nuclear Respiratory Factor 1 (NRF1) Orphan Gene (AID 2282987); conditions: HepG2 NRF1 cis-element reporter, Attagene multiplex; actives raise or lower the signal
Method in brief: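 Reporter mRNA induction or loss in HepG2 cells after 24 h dosing; cis-regulated reporter constructs report endogenous transcription-factor activity. Quantified by RT-PCR/capillary electrophoresis fluorescence, DMSO-referenced.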

[8] = ATG_NFI_CIS: Attagene CIS-FACTORIAL HepG2 Assay for human Nuclear Factor I (NFI) (AID 2282989); conditions: HepG2 cis-regulatory reporter, NFI response element transcription; actives raise or lower the signal
Method in brief: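 Read-out: reporter mRNA via RT-PCR plus capillary electrophoresis with fluorescence detection. Transiently transfected HepG2 (endogenous TF activity on cis promoters), 24 h compound exposure; gain or loss of signal fitted against DMSO.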

[9] = molecular target: Peroxisome proliferator-activated receptor gamma (Homo sapiens) (UniProt P37231); experiment: ATG_PPARg_TRANS: Attagene TRANS-FACTORIAL HepG2 Assay for human Peroxisome Proliferator-activated Receptor-gamma (PPARg) (AID 2283007; active means hit-call score of the fitted dose curve at least 0.9, where 1 is the maximum)
Method in brief: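 Chimeric NR-Gal4 transactivation is measured in transiently transfected HepG2 cells by reporter mRNA induction at 24 h. Detection uses RT-PCR with fluorescent labelling and capillary electrophoresis; DMSO defines baseline.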

[10] = molecular target: Retinoic acid receptor RXR-alpha (Homo sapiens) (UniProt P19793); experiment: ATG_RXRa_TRANS: Attagene TRANS-FACTORIAL HepG2 Assay for human Retinoid X Receptor alpha (RXRa) (AID 2283012; active means hit-call score of the fitted dose curve at least 0.9, where 1 is the maximum)
Method in brief: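 Chimeric NR-GAL4 trans-activation in HepG2, 24 h treatment; reporter transcripts quantified by fluorescence on capillary electrophoresis, analysed for upward change from DMSO.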

[11] = molecular target: human Retinoid X Receptor beta (RXRb), RXRB (gene 6257) (UniProt P28702); experiment: ATG_RXRb_TRANS: Attagene TRANS-FACTORIAL HepG2 Assay for human Retinoid X Receptor beta (RXRb) (AID 2283013; active means hit-call score of the fitted dose curve at least 0.9, where 1 is the maximum)
Method in brief: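 After a 24 h incubation with test chemical, transfected HepG2 cells carrying NR-Gal4 fusions and GAL4-UAS reporter transcription units yield RNA whose reporter cDNA is FAM-labelled, HpaI-cut and sized by capillary electrophoresis; increases over DMSO are scored.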

[12] = ATG_BRE_CIS: Attagene CIS-FACTORIAL HepG2 Assay for human Bone Morphogenetic Protein (BMP) Response Element (BRE) (AID 2282933); conditions: HepG2 BMP response element reporter, Attagene transcription factor profiling; actives raise or lower the signal
Method in brief: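 Read-out: reporter mRNA induction quantified by RT-PCR and capillary electrophoresis after 24 h chemical exposure of transfected HepG2 cells. Endogenous factor activity on the BMP response element; gain or loss fitted against DMSO baseline.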

[13] = ATG_E_Box_CIS: Attagene CIS-FACTORIAL HepG2 Assay for human Enhancer Box (E-box) (AID 2282936); conditions: HepG2 E-box cis-reporter transcription, actives raise or lower the signal
Method in brief: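 Fluorescent reporter fragments separated by capillary electrophoresis gave the signal; mRNA came from HepG2 cells transfected with cis-element reporters and treated 24 h. Curves fitted bidirectionally relative to DMSO controls.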

[14] = ATG_PBREM_CIS: Attagene CIS-FACTORIAL HepG2 Assay for human Phenobarbital-responsive Enhancer Module (PBREM) (AID 2282955); conditions: HepG2 PBREM cis-reporter, Attagene multiplexed transcription; actives raise or lower the signal
Method in brief: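 Multiplexed cis-reporter readout in human hepatoma HepG2 cells; PBREM-regulated transcript quantified after 24 h exposure by fluorescent RT-PCR fragment analysis. Signal changes up or down fitted relative to DMSO.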

[15] = ATG_PPRE_CIS: Attagene CIS-FACTORIAL HepG2 Assay for human Peroxisome Proliferator-activated Response Element (PPRE) (AID 2282958); conditions: HepG2 PPRE cis-element reporter, Attagene transcription factor profiling; actives raise or lower the signal
Method in brief: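 DMSO served as negative control and baseline for bidirectional curve fitting. Signal came from PPRE-regulated reporter mRNA in HepG2 cells, measured 24 h post-dosing by RT-PCR, 6-FAM primer extension and capillary electrophoresis.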

[16] = ATG_M_06_TRANS: Attagene TRANS-FACTORIAL HepG2 Assay for M06 Transcription Factor (Internal Marker) (AID 2282983; active means hit-call score of the fitted dose curve at least 0.9, where 1 is the maximum;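 further: reporter transcript level by RT-PCR then capillary electrophoresis fluorescence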); conditions: HepG2 Attagene TRANS M06 internal marker reporter
Method in brief: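 mRNA levels of a reporter transcript, quantified as FAM fluorescence on capillary electrophoresis, served as readout. HepG2 cells expressing exogenous GAL4-chimera reporter constructs were exposed for 24 h. Gain of signal over DMSO was evaluated.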

[17] = molecular target: Nuclear receptor subfamily 1 group I member 2 (Homo sapiens) (UniProt O75469); experiment: ATG_PXR_TRANS: Attagene TRANS-FACTORIAL HepG2 Assay for human Pregnane X Receptor (PXR) (AID 2283008; active means hit-call score of the fitted dose curve at least 0.9, where 1 is the maximum)
Method in brief: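 HepG2 transfected (FuGene 6) with GAL4-UAS reporter units + PXR-Gal4 chimera; dosed 24 h. Total RNA → oligo(dT) RT → PCR → 6-FAM primer extension → HpaI cut → CE. Gain-of-signal vs DMSO.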

[18] = molecular target: Cellular tumor antigen p53 (Homo sapiens) (UniProt P04637); experiment: TOX21_p53_BLA_p3_ratio: Tox21 HCT-116 p53 Agonism Beta-lactamase Assay, Ratio, Phase 3 (AID 2283596; active means hit-call score of the fitted dose curve at least 0.9, where 1 is the maximum)
Method in brief: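 Cells were seeded at 4000/well, rested 5 h at 37C, then dosed with DMSO compound solutions (217-fold dilution) for 16 h. CCF4-AM substrate was loaded for 2 h at room temperature, and the 460/530 nm emission ratio was fitted for gain of signal versus DMSO.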

[19] = molecular target: Cellular tumor antigen p53 (Homo sapiens) (UniProt P04637); experiment: TOX21_p53_BLA_p5_ratio: Tox21 HCT-116 p53 Agonism Beta-lactamase Assay, Ratio, Phase 5 (AID 2283599; active means hit-call score of the fitted dose curve at least 0.9, where 1 is the maximum)
Method in brief: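 Beta-lactamase reporter ratio (blue 460 nm over green 530 nm, 405 nm excitation) after 2 h CCF4-AM loading, in HCT-116 cells exposed 16 h at 37 C to compounds pinned at 217-fold dilution. Increases relative to DMSO baseline scored.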

[20] = molecular target: Cellular tumor antigen p53 (Homo sapiens) (UniProt P04637); experiment: TOX21_p53_BLA_p4_ratio: Tox21 HCT-116 p53 Agonism Beta-lactamase Assay, Ratio, Phase 4 (AID 2283601; active means hit-call score of the fitted dose curve at least 0.9, where 1 is the maximum)
Method in brief: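 Signal is the blue/green (460nm/530nm) ratio of cleaved versus uncleaved CCF4-AM substrate, read after 2 h substrate loading. Cells were HCT116 carrying the p53-responsive beta-lactamase reporter, dosed 16 h at 37C, 5% CO2; CellTiter-Glo measured in parallel.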

Measured: AC50

Cellular tumor antigen p53 (Homo sapiens), sequence (P04637 whole entry, looked up): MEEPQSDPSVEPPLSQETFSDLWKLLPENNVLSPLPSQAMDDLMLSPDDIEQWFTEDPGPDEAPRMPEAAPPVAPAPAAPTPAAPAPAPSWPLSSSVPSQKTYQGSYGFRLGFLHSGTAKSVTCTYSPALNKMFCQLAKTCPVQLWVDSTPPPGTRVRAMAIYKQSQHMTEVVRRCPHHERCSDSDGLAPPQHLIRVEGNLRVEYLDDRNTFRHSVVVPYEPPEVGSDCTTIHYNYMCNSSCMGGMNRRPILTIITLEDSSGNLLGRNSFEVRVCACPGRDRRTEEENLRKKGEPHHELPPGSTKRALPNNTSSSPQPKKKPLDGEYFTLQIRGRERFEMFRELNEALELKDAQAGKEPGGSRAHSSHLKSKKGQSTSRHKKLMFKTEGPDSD
X-box-binding protein 1 (Homo sapiens), sequence (P17861 whole entry, looked up): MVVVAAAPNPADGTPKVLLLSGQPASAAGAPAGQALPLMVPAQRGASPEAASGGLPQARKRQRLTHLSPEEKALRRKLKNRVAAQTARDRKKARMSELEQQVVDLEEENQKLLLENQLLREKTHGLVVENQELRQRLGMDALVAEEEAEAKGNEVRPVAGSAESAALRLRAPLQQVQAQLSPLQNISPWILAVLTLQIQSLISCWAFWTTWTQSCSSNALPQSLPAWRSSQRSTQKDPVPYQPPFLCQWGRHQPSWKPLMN
human Retinoid X Receptor beta (RXRb), RXRB (gene 6257), sequence (P28702 whole entry, looked up, the tested form may be a part): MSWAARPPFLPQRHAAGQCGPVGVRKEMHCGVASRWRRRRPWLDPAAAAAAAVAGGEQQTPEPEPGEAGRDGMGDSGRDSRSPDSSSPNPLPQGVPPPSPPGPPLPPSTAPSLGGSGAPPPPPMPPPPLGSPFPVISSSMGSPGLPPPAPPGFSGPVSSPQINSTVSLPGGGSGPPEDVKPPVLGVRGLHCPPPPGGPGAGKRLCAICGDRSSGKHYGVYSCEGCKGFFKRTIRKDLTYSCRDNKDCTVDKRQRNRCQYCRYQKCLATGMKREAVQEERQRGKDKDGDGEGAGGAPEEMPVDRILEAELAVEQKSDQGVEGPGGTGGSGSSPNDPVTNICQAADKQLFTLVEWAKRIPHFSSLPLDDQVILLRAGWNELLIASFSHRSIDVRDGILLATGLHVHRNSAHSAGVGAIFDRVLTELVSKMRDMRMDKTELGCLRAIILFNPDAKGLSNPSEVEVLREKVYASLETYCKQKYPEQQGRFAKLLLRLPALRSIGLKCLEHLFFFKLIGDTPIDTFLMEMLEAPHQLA
Peroxisome proliferator-activated receptor gamma (Homo sapiens), sequence (P37231 whole entry, looked up, the tested form may be a part): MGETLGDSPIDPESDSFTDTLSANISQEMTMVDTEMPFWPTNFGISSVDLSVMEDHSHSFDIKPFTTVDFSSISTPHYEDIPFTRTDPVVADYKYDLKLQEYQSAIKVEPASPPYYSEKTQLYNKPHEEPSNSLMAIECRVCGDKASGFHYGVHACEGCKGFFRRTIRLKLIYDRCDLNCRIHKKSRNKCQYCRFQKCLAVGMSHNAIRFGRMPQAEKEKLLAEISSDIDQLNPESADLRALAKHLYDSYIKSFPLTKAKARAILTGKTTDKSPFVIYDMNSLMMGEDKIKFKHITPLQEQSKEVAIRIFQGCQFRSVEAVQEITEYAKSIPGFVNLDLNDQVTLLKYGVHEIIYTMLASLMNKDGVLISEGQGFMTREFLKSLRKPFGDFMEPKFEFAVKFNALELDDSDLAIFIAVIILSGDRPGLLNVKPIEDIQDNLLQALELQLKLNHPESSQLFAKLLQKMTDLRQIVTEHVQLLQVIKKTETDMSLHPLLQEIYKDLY
Nuclear respiratory factor 1 (Homo sapiens), sequence (Q16656 whole entry, looked up): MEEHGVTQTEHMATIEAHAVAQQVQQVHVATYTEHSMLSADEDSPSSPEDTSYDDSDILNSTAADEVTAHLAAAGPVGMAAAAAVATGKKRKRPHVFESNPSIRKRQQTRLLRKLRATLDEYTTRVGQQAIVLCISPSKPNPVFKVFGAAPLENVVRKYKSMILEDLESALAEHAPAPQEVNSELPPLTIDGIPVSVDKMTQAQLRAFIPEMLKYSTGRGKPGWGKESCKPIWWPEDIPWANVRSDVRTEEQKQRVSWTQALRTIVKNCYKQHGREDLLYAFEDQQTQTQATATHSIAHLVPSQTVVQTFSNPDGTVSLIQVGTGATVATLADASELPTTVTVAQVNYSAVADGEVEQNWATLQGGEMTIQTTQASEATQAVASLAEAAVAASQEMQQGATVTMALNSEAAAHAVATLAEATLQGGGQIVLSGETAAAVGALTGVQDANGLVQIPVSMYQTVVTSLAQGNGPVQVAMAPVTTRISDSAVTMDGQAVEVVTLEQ
Retinoic acid receptor RXR-alpha (Homo sapiens), sequence (P19793 whole entry, looked up, the tested form may be a part): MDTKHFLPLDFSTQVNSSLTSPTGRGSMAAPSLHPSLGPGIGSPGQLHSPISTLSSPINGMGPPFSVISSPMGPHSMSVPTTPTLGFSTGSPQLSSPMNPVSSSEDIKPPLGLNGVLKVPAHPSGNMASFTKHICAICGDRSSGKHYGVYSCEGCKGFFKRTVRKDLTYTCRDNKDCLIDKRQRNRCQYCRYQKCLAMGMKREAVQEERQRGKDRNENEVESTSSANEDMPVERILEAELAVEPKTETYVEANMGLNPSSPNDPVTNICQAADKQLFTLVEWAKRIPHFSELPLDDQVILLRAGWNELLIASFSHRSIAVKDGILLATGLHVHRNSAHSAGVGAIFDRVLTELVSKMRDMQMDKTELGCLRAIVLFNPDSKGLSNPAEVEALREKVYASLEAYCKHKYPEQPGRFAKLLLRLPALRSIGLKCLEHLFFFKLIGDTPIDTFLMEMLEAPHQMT
Hepatocyte nuclear factor 4-alpha (Homo sapiens), sequence (P41235 whole entry, looked up): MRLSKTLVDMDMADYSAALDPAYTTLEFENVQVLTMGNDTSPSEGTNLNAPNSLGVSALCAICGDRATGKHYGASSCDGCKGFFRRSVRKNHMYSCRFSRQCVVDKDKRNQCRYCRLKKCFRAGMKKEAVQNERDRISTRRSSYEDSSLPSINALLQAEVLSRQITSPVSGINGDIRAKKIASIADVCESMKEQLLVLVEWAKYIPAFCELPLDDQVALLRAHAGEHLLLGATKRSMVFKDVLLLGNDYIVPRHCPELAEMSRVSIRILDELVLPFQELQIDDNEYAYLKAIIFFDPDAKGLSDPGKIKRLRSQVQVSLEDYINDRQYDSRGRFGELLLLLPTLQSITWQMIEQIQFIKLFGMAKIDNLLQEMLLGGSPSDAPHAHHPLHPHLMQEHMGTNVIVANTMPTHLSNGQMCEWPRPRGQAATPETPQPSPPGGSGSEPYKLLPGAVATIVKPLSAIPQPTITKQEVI
Nuclear receptor subfamily 1 group I member 2 (Homo sapiens), sequence (O75469 whole entry, looked up, the tested form may be a part): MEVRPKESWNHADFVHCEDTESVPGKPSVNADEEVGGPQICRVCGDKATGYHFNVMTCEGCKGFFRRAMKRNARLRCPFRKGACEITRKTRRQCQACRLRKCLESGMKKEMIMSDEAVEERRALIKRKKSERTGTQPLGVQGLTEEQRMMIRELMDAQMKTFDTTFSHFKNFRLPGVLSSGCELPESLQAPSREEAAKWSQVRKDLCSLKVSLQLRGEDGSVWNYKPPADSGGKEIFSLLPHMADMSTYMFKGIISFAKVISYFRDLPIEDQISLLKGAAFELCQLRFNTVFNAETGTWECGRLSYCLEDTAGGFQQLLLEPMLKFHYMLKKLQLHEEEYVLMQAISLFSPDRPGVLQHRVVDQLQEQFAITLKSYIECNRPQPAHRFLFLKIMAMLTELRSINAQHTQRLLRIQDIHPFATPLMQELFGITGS

O=C(O)CCl
inactive: [1] | [2] | [3] | [4] | [5] | [6] | [7] | [8] | [9] | [10] | [11]

C[C@]12CC[C@H]3[C@@H](CC[C@@]45O[C@@H]4C(O)=C(C#N)C[C@]35C)[C@@H]1CC[C@@H]2O
inactive: [12] | [13] | [1] | [14] | [15] | [3] | [4] | [6] | [16] | [7] | [8] | [9] | [10] | [18] | [19] | [20]
active: [5] 60 µM | [17] 27.4 µM | [18] 67 µM | [19] 68.6 µM | [20] 65.8 µM

O=[N+]([O-])C=Cc1ccccc1
inactive: [2] | [14] | [4] | [16] | [10] | [11] | [20]
active: [12] 44.2 µM | [13] 25.5 µM | [15] 61.5 µM | [5] 20.3 µM | [6] 47.5 µM | [7] 38.5 µM | [8] 18.6 µM | [9] 8.83 µM | [17] 8.62 µM

O=C1C(Cl)=C(Cl)C(=O)C(Cl)=C1Cl
inactive: [1] | [2] | [14] | [15] | [3] | [5] | [6] | [16] | [7] | [8] | [9] | [17] | [10] | [11] | [18] | [20]
active: [13] 58.4 µM | [18] 4.93 µM | [19] 15.4 µM and 34.8 µM | [20] 84.7 µM

CCCCCCCCCCCC#N
active: [3] 103 µM | [8] 169 µM | [9] 80.6 µM | [17] 19.5 µM | [11] 44.5 µM
inactive: [12] | [1] | [2] | [14] | [15] | [7] | [10] | [18] | [20]
